Here are results for 17 molecules from PubChem BioAssay (NCATS).

Each structure is given as a SMILES string. “And” between values parts separate entries of the source, which are not always exact repeats. Identical values can stand only once. Records with an inconclusive call do not appear. Some compounds were tested as several samples or in several runs, with calls that do not always agree. The source made the active and inactive calls. Calls follow the shape of the dose curve; as a rule, active = well fitted curve in the direction sought with a large enough effect; inconclusive = small, poorly fitted or top-dose-only effect, or another doubt; inactive = no such curve, though single readings can be large; an effect the other way counts as inactive or inconclusive.

A short description of assay [1]: Viability qHTS for spleen associated tyrosine kinase inhibitor (SYKi) drug resistant MV4-11 cells (AID 1963824). Also: nearly all actives have a fitted effect of over 35% in size. The note with it: SYKi-resistant MV4-11 viability, CellTiter-Glo, 72 h; series mostly up to 45 µM. The method in brief:
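CellTiter-Glo luminescence, read 10 min after reagent addition, reports viability after a 72 hr compound exposure. Cells are an MV4-11 line made resistant to SYK inhibition, seeded at 500 per well onto compound-containing plates.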
On the technique in general: Quantitative high-throughput screening tests each substance at several concentrations.

The nature of assay [2]: Quantitative highthroughput screen to assess conditional lethalithy of NOMO1 cells grown in RPMI1640 with untreated serum (RPMI+s) (AID 1963876). Also: nearly all actives have a fitted effect of over 35% in size.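 As to Viability: 100% = DMSO wells and 0% = empty wells without cells.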 The settings on record: NOMO1 AML cells in RPMI+serum, CellTiter-Glo viability, 48 h; series mostly up to 45.8 µM. The essentials:
(§1)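 Each medium arm—HPLM with 10% dialyzed FBS, or RPMI1640 with 5 mM glucose and 10% untreated or dialyzed FBS—was screened against an 11-point, 3-fold compound titration for 48 h at 37 °C, with CellTiter-Glo luminescence as endpoint.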
A general note: Cellular ATP, detected with luciferase, serves as a proxy for viable cell number.

Assay [3] is described as follows: Quantitative highthroughput screen to assess conditional lethalithy of NOMO1 cells grown in RPMI1640 with dialyzed fetal bovine serum (RPMI+ds) (AID 1963877). Also: nearly all actives have a fitted effect of over 30% in size.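 As to Viability: 100% = DMSO control wells and 0% = empty wells.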 The settings on record: NOMO1 in RPMI+dialyzed FBS viability, ATP luminescence, 48 h; series mostly up to 45.8 µM. The essentials: as §1
The nature of assay [4]: Quantitative highthroughput screen to assess conditional lethalithy of P12 Ichikawa cells grown in RPMI1640 with dialyzed fetal bovine serum (RPMI+ds) (AID 1963880). Also: nearly all actives have a fitted effect of over 35% in size.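 As to Viability: 100% = DMSO wells and 0% = empty wells on each plate.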 The note with it: ATP luminescence, 48 h; Potency: P12-Ichikawa viability; series mostly up to 45.8 µM. The essentials:
as §1

The nature of assay [5]: Quantitative highthroughput screen to assess conditional lethalithy of SEM cells grown in Human Plasma-Like Medium with dialyzed fetal bovine serum (HPLM+ds) (AID 1963882). Also: nearly all actives have a fitted effect of over 35% in size. The note with it: SEM B-ALL cells in HPLM+ds, CellTiter-Glo viability, 48 h; series mostly up to 45.8 µM. The method in brief:
as §1

Assay [6] is described as follows: Quantitative highthroughput screen to assess conditional lethalithy of SEM cells grown in RPMI1640 with dialyzed fetal bovine serum (RPMI+ds) (AID 1963884). Also: nearly all actives have a fitted effect of over 35% in size.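 As to Viability: 100% = DMSO control wells and 0% = empty wells without cells.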 The settings on record: SEM B-ALL cells, RPMI+dialyzed FBS, CellTiter-Glo viability, 48 h; series mostly up to 45.8 µM. The essentials:
as §1

The nature of assay [7]: Cellular viability qHTS for adrenocortical cancer (ACC) cell line SW-13 (AID 1963989). Also: nearly all actives have a fitted effect of over 65% in size.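 As to activity (max response): cells grown in serum-free medium with ITS supplement; % is scaled to controls: 0 for no effect and ±100 for the full control effect.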 The note with it: SW-13 ACC cells viability, CellTiter-Glo, 48 h; activity (max response): stronger effect = lower value. The essentials: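 IC50 and maximal-response values come from four-parameter logistic fits of titration data. SW-13 cells in serum-free medium received compounds (up to 46 uM final) for 48 h before CellTiter-Glo luminescence.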

Assay [8] can be described thus: Quantitative highthroughput screen to assess conditional lethalithy of NOMO1 cells grown in Human Plasma-Like Medium with dialyzed fetal bovine serum (HPLM+ds) (AID 1963878). Also: nearly all actives have a fitted effect of over 35% in size.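 As to Viability: 100% = DMSO wells and 0% = empty wells on each plate.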 The note with it: NOMO1 AML cells in HPLM+ds, CellTiter-Glo viability, 48 h; series mostly up to 45.8 µM. The method in brief: as §1
A short description of assay [9]: Quantitative highthroughput screen to assess conditional lethalithy of P12 Ichikawa cells grown in Human Plasma-Like Medium with dialyzed fetal bovine serum (HPLM+ds) (AID 1963879). Also: nearly all actives have a fitted effect of over 35% in size. The note with it: ATP luminescence, 48 h; Potency: viability; series mostly up to 45.8 µM. The essentials:
as §1

Assay [10] in a line: Quantitative highthroughput screen to assess conditional lethalithy of P12 Ichikawa cells grown in RPMI1640 with untreated serum (RPMI+s) (AID 1963881). Also: nearly all actives have a fitted effect of over 35% in size.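 As to Viability: 100% = DMSO wells and 0% = empty wells without cells.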 The settings on record: ATP luminescence, 48 h; Potency: viability; series mostly up to 45.8 µM. The method in brief:
as §1

Assay [11] can be described thus: Quantitative highthroughput screen to assess conditional lethalithy of SEM cells grown in RPMI1640 with unreated serum (RPMI+s) (AID 1963883). Also: nearly all actives have a fitted effect of over 35% in size.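 As to Viability: 100% = DMSO wells and 0% = empty wells without cells.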 The settings on record: SEM B-ALL cells, CellTiter-Glo viability, 48 h; series mostly up to 45.8 µM. The method in brief: as §1
Assay [12] is described as follows: Cellular viability qHTS for adrenocortical cancer (ACC) cell line NCI-H295R (AID 1963990). Also: nearly all actives have a fitted effect of over 60% in size. The note with it: CellTiter-Glo ATP luminescence, 48 h; series mostly up to 46.1 µM. The essentials: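 Adrenocortical carcinoma cells, suspended at 300 000 cells/mL in serum-free DMEM plus ITS, rested overnight before pin transfer of compound. After two days' incubation, ATP-dependent luminescence was recorded and curve-fitted.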
Potency is read from the fitted curve at half-maximal effect.

In the case of `c1cc(-c2cnn3cc(-c4ccc(OCCN5CCCCC5)cc4)cnc23)ccn1`, the Potency was 20.6 nM (active) and 20.9 nM (active) in assay [1]; 11.2 µM (active) in assay [7]. For the same molecule, the Potency entry in [2], in [3], in assay [4], in assay [5] and in [6] was “inactive” throughout.

For the molecule `COc1ccc(CC2SC(=O)NC2=O)cc1C(=O)NCc1ccc(C(F)(F)F)cc1` (centres undefined), the Potency in assay [1] is 18.6 µM (active). Moreover, the Potency result in assay [2], in [8], in assay [9], in assay [4] and in [10] was “inactive” throughout. For the same molecule, the activity (max response) in assay [7] was -17.2% (inactive).

Regarding `CCCS(=O)c1ccc2nc(NC(=O)OC)[nH]c2c1` (centres undefined), the Potency in assay [1] was 23.7 µM (active) and 23.5 µM (active); in assay [2] it was 20.9 µM (active); in assay [8], 20.9 µM (active); in assay [6] it was 9.35 µM (active); in [7], 25.1 µM (active).

For the molecule `COc1cc2c(cc1-c1c(C)noc1C)ncc1[nH]c(=O)n([C@H](C)c3ccccn3)c12`, the Potency in assay [1] is 0.259 µM (active); in [2], 3.32 µM (active); in assay [9] it was 5.9 µM (active); in [5], 1.87 µM (active); in assay [11], 1.87 µM (active); in assay [6] it was 1.48 µM (active). In addition, in assay [7], the activity (max response) was -16.6% (inactive).

Turning to `Nc1cccc2c1C(=O)N(C1CCC(=O)NC1=O)C2=O` (centres undefined), the Potency result in [1], in assay [2], in assay [3] and in assay [12] was “inactive” throughout. For the same molecule, the figures for the Potency in assay [4] and in assay [10] were 14.8 µM (active) and 16.6 µM (active), respectively. In addition, the activity (max response) in assay [7] is 11.8% (inactive).

For the molecule `COc1cc(OC)c(NC(=O)Nc2cc(C)on2)cc1Cl`, in assay [1], the Potency was 6.61 µM (active). For the same molecule, the Potency entry in assay [2], in assay [8], in [9], in assay [4], in assay [10] and in assay [11] was “inactive” in each case. Further, the Potency result in [6] and in [12] was “inactive” each time. For the same molecule, in assay [7], the activity (max response) was -19.6% (inactive).

Regarding `Cc1c(C)n(Cc2ccc(-c3ccccc3C(=O)O)cc2)c2ccc(C(=O)N[C@@H](C)c3ccc([N+](=O)[O-])cc3)cc12`, the Potency is 20.9 µM (active) in assay [1], 9.35 µM (active) in [2], 9.35 µM (active) in assay [3] and 10.5 µM (active) in assay [4]. The Potency result in [5], in assay [11] and in assay [6] was “inactive” throughout.

In the case of `CN(C)CC(C)(C)CNc1nn2c(-c3ccccc3)nnc2cc1C1CCC1`, the Potency in assay [1] is 0.0103 µM (active); in assay [2], 20.9 µM (active); in assay [8], 10.5 µM (active); in [9], 10.5 µM (active); in [4] it was 18.7 µM (active); in assay [10] it was 16.6 µM (active).

Take `CCOc1cc(CC(=O)N[C@@H](CC(C)C)c2ccccc2N2CCCCC2)ccc1C(=O)O`: the Potency result in assay [1], in assay [5], in assay [11] and in assay [6] was “inactive” in each case. Also, the Potency is 0.332 µM (active) in [2], 3.32 µM (active) in assay [4], 2.64 µM (active) in assay [10] and 25.1 µM (active) in assay [12].

As to `COc1ccc(C2=N[C@H](c3ccc(Cl)cc3)[C@H](c3ccc(Cl)cc3)N2C(=O)N2CCNC(=O)C2)c(OC(C)C)c1`, the Potency in assay [1] is 16.6 µM (active); in [2] it was 23.5 µM (active); in assay [8] it was 10.5 µM (active); in assay [9], 10.5 µM (active); in [5] it was 0.235 µM (active); in [11] it was 0.418 µM (active). In addition, the Potency in assay [6] was 0.187 µM (active); in assay [7] it was 31.6 µM (active).

In the case of `CC[C@H](C)C(=O)O[C@H]1C[C@@H](C)C=C2C=C[C@H](C)[C@H](CC[C@@H]3C[C@@H](O)CC(=O)O3)[C@H]21`, the Potency in [1] is 2.66 µM (active) and 3.17 µM (active) and 4.68 µM (active); in assay [8], 14.8 µM (active); in assay [12] it was “inactive and 17.8 µM (active)”. In addition, the Potency result in [2], in [5] and in assay [6] was “inactive” in each case. Besides, the activity (max response) in [7] was -5.87% (inactive).

For the molecule `COc1ccc(C(=O)CC2(O)C(=O)Nc3c(Cl)ccc(Cl)c32)cc1` (centres undefined), the Potency was 3.26 µM (active) in assay [1]; 9.35 µM (active) in [2]; 4.18 µM (active) in assay [9]; 4.69 µM (active) in [10]; 4.18 µM (active) in [5]; 3.72 µM (active) in assay [11]. Besides, in assay [6], the Potency was 4.18 µM (active). Besides, in assay [7], the activity (max response) is -14.9% (inactive). The Potency entry in [12] was “inactive”.

As to `Cc1cc2c(cc1C1(c3ccc(C(=O)O)cn3)CC1)C(C)(C)CCC2(C)C`, the results for the Potency in assay [1] and in assay [6] were 0.468 µM (active) and 0.0662 µM (active), respectively. Also, the Potency result in assay [2], in assay [9], in assay [4], in assay [10], in assay [5] and in [11] was “inactive” each time. Also, the Potency entry in assay [12] was “inactive”. The activity (max response) in assay [7] was 9.77% (inactive).

Regarding `CN(C)c1ccc2nc3ccc(=[N+](C)C)cc-3sc2c1`, the Potency is 372 nM (active) and 841 nM (active) in assay [1]; 8.33 µM (active) in assay [2]; 8.33 µM (active) in assay [8]; 5.26 µM (active) in assay [9]; 7.43 µM (active) in assay [4]; 5.9 µM (active) in assay [10]. Besides, the Potency was 9.35 µM (active) in [5]; 7.08 µM (active) and 4.11 µM (active) in assay [7]; 8.91 µM (active) and 8.2 µM (active) in [12].

For the molecule `Nc1ccc(C(=O)c2cc3c(ccc4ccccc43)[nH]2)cc1`, the Potency was 4.81 µM (active) in assay [1]; 14.8 µM (active) in [2]; 2.96 µM (active) in [9]; 5.9 µM (active) in assay [4]; 3.32 µM (active) in [10]; 2.96 µM (active) in [5]. The Potency is 3.72 µM (active) in assay [11], 2.96 µM (active) in [6], 2.24 µM (active) in assay [7] and 2.51 µM (active) in assay [12].

Regarding `CN1C(=O)c2sccc2N(C)c2nc(Nc3ccc(S(N)(=O)=O)cc3)ncc21`, the Potency in [1] is 0.468 µM (active); in assay [2], 10.5 µM (active); in assay [8], 9.33 µM (active); in assay [9] it was 2.63 µM (active); in [4] it was 2.34 µM (active); in assay [10] it was 2.63 µM (active). For the same molecule, the Potency in assay [5] was 2.63 µM (active); in assay [11], 2.34 µM (active); in [6], 2.34 µM (active); in [7], 20 µM (active).

For the molecule `O=C1NC(=O)C(c2ccccc2[N+](=O)[O-])=C1Nc1ccc(O)c(Cl)c1`, the Potency in assay [1] was 16.6 µM (active); in assay [2], 18.7 µM (active); in [3], 18.7 µM (active); in [4], 14.8 µM (active); in assay [5], 16.6 µM (active). Further, in [7], the activity (max response) is -17.3% (inactive). Besides, in assay [12], the Potency entry was “inactive”.
